# Measured values reported in ChEMBL document CHEMBL1157539, “Thousands of chemical starting points for antimalarial lead identification” (Nature, 2010).
# Residues, ends and D or L forms follow the SMILES beside them. *: point of attachment. Boc = CC(C)(C)OC(=O)*
# Legend:
# Assay type in all cases: functional
# Plasmodium falciparum [1] = assay: GSK_TCMDC: Inhibition of Plasmodium falciparum 3D7 in whole red blood cells, using parasite LDH activity as an index of growth. Test compounds present at 2uM
# Plasmodium falciparum [2] = assay: GSK_TCMDC: Inhibition of Plasmodium falciparum Dd2 in whole red blood cells, using parasite LDH activity as an index of growth. Test compounds present at 2uM
# HepG2 = assay: GSK_TCMDC: Percent inhibition of human HepG2 cell line. Test compounds present at 10uM.
compound,measurement,setting,value
Cl.NOCCCCOc1ccc(Cl)cc1,Inhibition,Plasmodium falciparum [1],98%
same,Inhibition,Plasmodium falciparum [2],0%
same,Inhibition,HepG2,2%
O=[N+]([O-])c1ccc(N/C(=N\c2ccccc2Br)NC2CCCc3ccccc32)c(O)c1 (stereo unspecified),Inhibition,Plasmodium falciparum [1],98%
same,Inhibition,Plasmodium falciparum [2],89%
same,Inhibition,HepG2,0%
c1cc(CNC2Cc3ccc(-c4cccs4)cc3C2)cc(-n2ccnc2)c1 (stereo unspecified),Inhibition,Plasmodium falciparum [1],100%
same,Inhibition,Plasmodium falciparum [2],63%
same,Inhibition,HepG2,0%
COc1ccc2c(=NN=Cc3ccncc3)cc(C)[nH]c2c1,Inhibition,Plasmodium falciparum [1],99%
same,Inhibition,Plasmodium falciparum [2],95%
same,Inhibition,HepG2,0%
CCCCN(CCCC)CCNC(=O)c1cccc(NC(=O)N2CCc3cc(SC)c(C(F)(F)F)cc32)c1,Inhibition,Plasmodium falciparum [1],96%
same,Inhibition,Plasmodium falciparum [2],32%
same,Inhibition,HepG2,15%
Cl.Cn1ncc2c3c(CCN4CCC(NCc5cc6c(cn5)OCC6)CC4)c(Cl)cnc3ccc21,Inhibition,Plasmodium falciparum [1],94%
same,Inhibition,Plasmodium falciparum [2],0%
same,Inhibition,HepG2,4%
Cc1nnsc1C(=O)Nc1cccc(-c2ccc(-c3nc4cc(C(F)(F)F)ccc4[nH]3)cc2)c1,Inhibition,Plasmodium falciparum [1],99%
same,Inhibition,Plasmodium falciparum [2],97%
same,Inhibition,HepG2,62%
O=C(O)C(F)(F)F.Oc1ccc(-c2nc3c(N4CCN(Cc5ccccc5)CC4)cccc3n2C2CCNCC2)cc1,Inhibition,Plasmodium falciparum [1],85%
same,Inhibition,Plasmodium falciparum [2],7%
same,Inhibition,HepG2,0%
CN1CCN(Cc2ccc(-c3ccc4c(Nc5cc(O)c(F)cc5Cl)ccnc4c3)o2)CC1,Inhibition,Plasmodium falciparum [1],100%
same,Inhibition,Plasmodium falciparum [2],99%
same,Inhibition,HepG2,27%
Cc1onc(-c2ccccc2Cl)c1C(=O)Nc1cc(Cl)c(Cl)cc1Cl,Inhibition,Plasmodium falciparum [1],90%
same,Inhibition,Plasmodium falciparum [2],57%
same,Inhibition,HepG2,3%
O=C(c1cc2c(s1)-c1cccc(Cl)c1SC2)N1CCN(c2ccncc2)CC1,Inhibition,Plasmodium falciparum [1],94%
same,Inhibition,Plasmodium falciparum [2],36%
same,Inhibition,HepG2,45%
Cl.FC(F)(F)c1ccc(COc2cc(Cl)ccc2Cn2ccnc2)cc1,Inhibition,Plasmodium falciparum [1],95%
same,Inhibition,Plasmodium falciparum [2],0%
same,Inhibition,HepG2,13%
FC(F)(F)c1ccc2[nH]ccc(=NN=Cc3ccc(Cl)cc3)c2c1,Inhibition,Plasmodium falciparum [1],100%
same,Inhibition,Plasmodium falciparum [2],53%
same,Inhibition,HepG2,5%
CN1CCN(CCCN(Cc2cccc(-c3ccc(CNC4CCCC4)cc3)c2)C(=O)/C=C/c2ccccc2)CC1.O=C(O)C(F)(F)F,Inhibition,Plasmodium falciparum [1],98%
same,Inhibition,Plasmodium falciparum [2],96%
same,Inhibition,HepG2,62%
Cc1cccc2nc(-c3ccc(-c4cccc(NC(=O)c5cnccc5C(F)(F)F)c4)cc3)[nH]c12,Inhibition,Plasmodium falciparum [1],84%
same,Inhibition,Plasmodium falciparum [2],13%
same,Inhibition,HepG2,25%
O=C(Nc1cccc(-c2nn3ccccc3c2-c2ccnc(Nc3ccc(Cc4ccncc4)cc3)n2)c1)c1c(F)cccc1F,Inhibition,Plasmodium falciparum [1],97%
same,Inhibition,Plasmodium falciparum [2],97%
same,Inhibition,HepG2,43%
COc1ccc2nccc([C@@H](O)CN3CCC(NCc4cc5oc(=O)n(C)c5cc4F)CC3)c2c1.O=C(O)C(=O)O,Inhibition,Plasmodium falciparum [1],99%
same,Inhibition,Plasmodium falciparum [2],72%
same,Inhibition,HepG2,0%
CN1CCN(CC(O)CNC(=O)Nc2ccc(Cl)cc2)CC1.O=C(O)C(F)(F)F (stereo unspecified),Inhibition,Plasmodium falciparum [1],99%
same,Inhibition,Plasmodium falciparum [2],98%
same,Inhibition,HepG2,1%
Cc1cc(N2Cc3ccccc3C2)nc(Nc2ccc(S(=O)(=O)N3CCOCC3)cc2)n1.Cl,Inhibition,Plasmodium falciparum [1],100%
same,Inhibition,Plasmodium falciparum [2],85%
same,Inhibition,HepG2,13%
CN(C)C(=O)CN1CCN(c2ncnc(N3CCc4c([nH]c5ccccc45)[C@@H]3c3ccc4c(c3)CCO4)n2)CC1,Inhibition,Plasmodium falciparum [1],99%
same,Inhibition,Plasmodium falciparum [2],98%
same,Inhibition,HepG2,12%
Cl.O=c1cc(NCCCNCc2sc(Br)c(Br)c2Br)[nH]c2ccccc12,Inhibition,Plasmodium falciparum [1],90%
same,Inhibition,Plasmodium falciparum [2],38%
same,Inhibition,HepG2,0%
CCc1ccc(C2CCN(CCCCNC(=O)c3ccc(NC(=O)c4ccc(Cl)cc4)cc3)CC2)cc1,Inhibition,Plasmodium falciparum [1],100%
same,Inhibition,Plasmodium falciparum [2],63%
same,Inhibition,HepG2,15%
Cc1cc(F)ccc1-c1nc(NCCCNCCc2ccccc2)nc2c1ccc(=O)n2-c1c(F)cccc1F.O=C(O)C(F)(F)F,Inhibition,Plasmodium falciparum [1],100%
same,Inhibition,Plasmodium falciparum [2],100%
same,Inhibition,HepG2,36%
CN/C(=N\O)NCCN(C)C.Cl,Inhibition,Plasmodium falciparum [1],88%
same,Inhibition,Plasmodium falciparum [2],0%
same,Inhibition,HepG2,0%
Nc1c2c(nc3ccc(Oc4ccc(Cl)cc4)cc13)CCCC2,Inhibition,Plasmodium falciparum [1],100%
same,Inhibition,Plasmodium falciparum [2],65%
same,Inhibition,HepG2,42%
CNC(=O)c1cc(NCCCNCc2ccc(Cl)c(C(F)(F)F)c2)nc2ccccc12.Cl,Inhibition,Plasmodium falciparum [1],91%
same,Inhibition,Plasmodium falciparum [2],7%
same,Inhibition,HepG2,25%
O=[N+]([O-])c1cc2c(cc1C=NNc1nc(=Nc3ccccc3)[nH]c(=Nc3ccccc3)[nH]1)OCO2,Inhibition,Plasmodium falciparum [1],98%
same,Inhibition,Plasmodium falciparum [2],46%
same,Inhibition,HepG2,0%
CCNc1cc(C(=O)N[C@@H](Cc2ccccc2)[C@H](O)CNCCC(C)(C)C)c(F)c(N2CCCCS2(=O)=O)c1.O=CO,Inhibition,Plasmodium falciparum [1],98%
same,Inhibition,Plasmodium falciparum [2],93%
same,Inhibition,HepG2,2%
COc1ccc(-c2cccc(NC(=O)c3cccc(Cl)c3)c2)cc1CNC(C)C.O=C(O)C(F)(F)F,Inhibition,Plasmodium falciparum [1],100%
same,Inhibition,Plasmodium falciparum [2],8%
same,Inhibition,HepG2,15%
Cc1cccc2nc(-c3cccc(-c4cccc(NC(=O)CNc5ccc(C(N)=O)cc5)c4)c3)[nH]c12,Inhibition,Plasmodium falciparum [1],100%
same,Inhibition,Plasmodium falciparum [2],56%
same,Inhibition,HepG2,15%
Cc1c(Cl)cccc1S(=O)(=O)N1CCCCC(c2ccc(C(F)(F)F)cc2)=N1,Inhibition,Plasmodium falciparum [1],86%
same,Inhibition,Plasmodium falciparum [2],91%
same,Inhibition,HepG2,15%
COc1ccc(-c2ccc(NC(=O)c3ccc(C#N)cc3)cc2)cc1CN1CCCN(C)CC1.O=C(O)C(F)(F)F,Inhibition,Plasmodium falciparum [1],99%
same,Inhibition,Plasmodium falciparum [2],75%
same,Inhibition,HepG2,27%
CCOc1cc2ncnc(Nc3ccc(OCc4c(F)cccc4F)c(OC)c3)c2cc1OCC.Cl,Inhibition,Plasmodium falciparum [1],96%
same,Inhibition,Plasmodium falciparum [2],60%
same,Inhibition,HepG2,7%
NC(=O)C1CCN(Cc2ccc(-c3cccc(-c4nc5cc(F)ccc5[nH]4)c3)cc2)CC1.O=C(O)C(F)(F)F,Inhibition,Plasmodium falciparum [1],90%
same,Inhibition,Plasmodium falciparum [2],3%
same,Inhibition,HepG2,10%
COc1ccc(CNCc2ccc(F)cc2)cc1-c1ccc(S(=O)(=O)NCCN2CCCC2)cc1.O=C(O)C(F)(F)F,Inhibition,Plasmodium falciparum [1],91%
same,Inhibition,Plasmodium falciparum [2],25%
same,Inhibition,HepG2,38%
Cc1cc(=O)c(C2CCC(c3ccc(Cl)cc3)CC2)c(C)[nH]1 (stereo unspecified),Inhibition,Plasmodium falciparum [1],88%
same,Inhibition,Plasmodium falciparum [2],70%
same,Inhibition,HepG2,0%
CCCc1ccc(NC(=O)c2ccc(CN3CCCN(Cc4cccc(O)c4)CC3)cc2)cc1.O=C(O)C(F)(F)F,Inhibition,Plasmodium falciparum [1],100%
same,Inhibition,Plasmodium falciparum [2],63%
same,Inhibition,HepG2,51%
Cn1nccc1C(=O)NCCNCc1cccc(-c2ccc(-c3nc4ccccc4[nH]3)cc2)c1.O=C(O)C(F)(F)F,Inhibition,Plasmodium falciparum [1],100%
same,Inhibition,Plasmodium falciparum [2],98%
same,Inhibition,HepG2,19%
Cc1c(F)cc(C(=O)NC2CC2)cc1-c1ccc2c(cnn2S(=O)(=O)c2ccc(Cl)s2)c1,Inhibition,Plasmodium falciparum [1],81%
same,Inhibition,Plasmodium falciparum [2],50%
same,Inhibition,HepG2,24%
Cc1ccc(Nc2nccc(Nc3ccc4c(C)n[nH]c4c3)n2)cc1F.Cl,Inhibition,Plasmodium falciparum [1],95%
same,Inhibition,Plasmodium falciparum [2],1%
same,Inhibition,HepG2,6%
CN(C)CC1CCCN1Cc1ccccc1-c1cnn(C)c(=O)c1Oc1ccc(F)cc1.O=C(O)C(F)(F)F (stereo unspecified),Inhibition,Plasmodium falciparum [1],91%
same,Inhibition,Plasmodium falciparum [2],19%
same,Inhibition,HepG2,29%
Cc1onc(-c2c(Cl)cccc2Cl)c1C(=O)NC1=NC(C)(C)ON1c1ccccc1,Inhibition,Plasmodium falciparum [1],97%
same,Inhibition,Plasmodium falciparum [2],36%
same,Inhibition,HepG2,6%
O=c1cc(NCCCNCc2cccc(Oc3ccccc3)c2)[nH]c2ccccc12,Inhibition,Plasmodium falciparum [1],93%
same,Inhibition,Plasmodium falciparum [2],67%
same,Inhibition,HepG2,0%
CC(C)(C)OC(=O)[C@H](CC(N)=O)NC(=O)c1ccc(-c2ccc(-c3nc4cc(C(F)(F)F)ccc4[nH]3)s2)cc1,Inhibition,Plasmodium falciparum [1],94%
same,Inhibition,Plasmodium falciparum [2],88%
same,Inhibition,HepG2,62%
O=C(NC(=S)NCc1ccncc1)c1ccccc1,Inhibition,Plasmodium falciparum [1],94%
same,Inhibition,Plasmodium falciparum [2],0%
same,Inhibition,HepG2,0%
CCN(CCCN1CCCCC1)c1cc(C)nc(Nc2ccc3c(c2)CCC3)n1.O=C(O)C(F)(F)F,Inhibition,Plasmodium falciparum [1],100%
same,Inhibition,Plasmodium falciparum [2],93%
same,Inhibition,HepG2,32%
COc1cc2nc(N3CCC(CNC(=O)c4ccc(-c5ccc(C#N)cc5)cc4)CC3)nc(N)c2cc1OC,Inhibition,Plasmodium falciparum [1],100%
same,Inhibition,Plasmodium falciparum [2],99%
same,Inhibition,HepG2,21%
CCCCN(C)CC#Cc1ccc2[nH]c(C)c(Cl)c(=O)c2c1,Inhibition,Plasmodium falciparum [1],98%
same,Inhibition,Plasmodium falciparum [2],97%
same,Inhibition,HepG2,0%
O=C(Nc1ccc(F)cc1F)NC1CCN(c2ccnc3cc(Cl)ccc23)C1.O=C(O)C(F)(F)F (stereo unspecified),Inhibition,Plasmodium falciparum [1],100%
same,Inhibition,Plasmodium falciparum [2],82%
same,Inhibition,HepG2,25%
COc1cccc(CCNCCCCCCNCCc2ccc(Cl)cc2)c1.Cl,Inhibition,Plasmodium falciparum [1],100%
same,Inhibition,Plasmodium falciparum [2],3%
same,Inhibition,HepG2,32%
Cc1ccc(NC(=O)Nc2ccc(Br)cc2)cc1OCCN(C)C,Inhibition,Plasmodium falciparum [1],84%
same,Inhibition,Plasmodium falciparum [2],15%
same,Inhibition,HepG2,13%
COC(=O)CC[C@H](NC(=O)[C@H](C)NC(=O)OC(C)(C)C)C(=O)OC (Boc-Ala-Glu(OMe)-OMe),Inhibition,Plasmodium falciparum [1],95%
same,Inhibition,Plasmodium falciparum [2],0%
same,Inhibition,HepG2,12%
COc1cc(Cc2cnc(N)nc2N)cc(OCCCc2cc(OCc3ccccc3)no2)c1OC,Inhibition,Plasmodium falciparum [1],86%
same,Inhibition,Plasmodium falciparum [2],4%
same,Inhibition,HepG2,30%
Cc1cc(C(=O)CN2C(=O)NC3(CCCc4ccccc43)C2=O)c(C)n1Cc1ccc(F)cc1 (stereo unspecified),Inhibition,Plasmodium falciparum [1],92%
same,Inhibition,Plasmodium falciparum [2],53%
same,Inhibition,HepG2,4%
COc1cc(NC(=O)c2c(-c3c(F)cccc3Cl)noc2C)c(OC)cc1Cl,Inhibition,Plasmodium falciparum [1],89%
same,Inhibition,Plasmodium falciparum [2],17%
same,Inhibition,HepG2,0%
CCCCCCNCc1c(O)ccc2c(CNCCCCCC)c(O)ccc12.Cl,Inhibition,Plasmodium falciparum [1],100%
same,Inhibition,Plasmodium falciparum [2],100%
same,Inhibition,HepG2,22%
CS(=O)(=O)O.N#Cc1ccc(CNCCCCCCNCc2ccc(C#N)c3ccccc23)c2ccccc12,Inhibition,Plasmodium falciparum [1],100%
same,Inhibition,Plasmodium falciparum [2],96%
same,Inhibition,HepG2,51%
CC(C)(C)SC1SC(SC(C)(C)C)C(OC(=O)c2ccccc2)C(OC(=O)c2ccccc2)C1OC(=O)c1ccccc1 (stereo unspecified),Inhibition,Plasmodium falciparum [1],95%
same,Inhibition,Plasmodium falciparum [2],45%
same,Inhibition,HepG2,0%
COc1ccc(-c2cnc(NCc3ccccc3)nc2)cc1CNC1CCN(C)CC1.O=C(O)C(F)(F)F,Inhibition,Plasmodium falciparum [1],96%
same,Inhibition,Plasmodium falciparum [2],64%
same,Inhibition,HepG2,19%
Cc1cc(-c2cc3nc4c(c(O)n3n2)CCCC4)c(C)o1,Inhibition,Plasmodium falciparum [1],94%
same,Inhibition,Plasmodium falciparum [2],82%
same,Inhibition,HepG2,4%
CN1CCCN(Cc2ccc(-c3cccc(NC(=O)c4cccc(F)c4)c3)cc2)CC1.O=C(O)C(F)(F)F,Inhibition,Plasmodium falciparum [1],91%
same,Inhibition,Plasmodium falciparum [2],12%
same,Inhibition,HepG2,28%
c1cncc(CN2CCN(Cc3ccc(-c4ccc(-c5nc6ccccc6[nH]5)s4)cc3)CC2)c1,Inhibition,Plasmodium falciparum [1],97%
same,Inhibition,Plasmodium falciparum [2],34%
same,Inhibition,HepG2,32%
